# Columns and labels:
# Assay in all cases: DAPPL (digital affinity profiling via proximity ligation, sequencing); 10 mM Tris-HCl pH 7.5, 50 mM NaCl, 1 mM DTT, 4% glycerol, room temperature, 30 min; GST-TFs on glutathione beads, 16-mer random dsDNA library, 0.1% formaldehyde crosslink after washing; high values mean tight binding
# [1] = molecular target: T1, FLI1 (Homo sapiens, UniProt Q01543 1-452); settings: protein: recombinant; tags: N-terminal GST; dsDNA, one strand shown
# T1 sequence: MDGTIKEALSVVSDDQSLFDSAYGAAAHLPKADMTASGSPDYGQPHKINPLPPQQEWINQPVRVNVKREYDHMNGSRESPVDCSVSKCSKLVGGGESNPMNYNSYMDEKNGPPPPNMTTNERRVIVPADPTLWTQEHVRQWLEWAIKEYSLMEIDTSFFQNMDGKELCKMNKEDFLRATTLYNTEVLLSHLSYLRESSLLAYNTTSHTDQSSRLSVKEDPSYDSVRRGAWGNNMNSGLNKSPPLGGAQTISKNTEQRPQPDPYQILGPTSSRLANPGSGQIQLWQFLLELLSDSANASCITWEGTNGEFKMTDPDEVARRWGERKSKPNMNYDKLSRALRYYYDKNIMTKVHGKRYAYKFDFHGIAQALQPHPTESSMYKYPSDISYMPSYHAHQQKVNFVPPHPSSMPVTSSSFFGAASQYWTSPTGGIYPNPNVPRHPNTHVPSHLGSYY
# Method in brief: (§1)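 Sequencing on an Illumina NextSeq500 followed washing, crosslinking with 0.1% formaldehyde, proximity ligation (BsaI/T4 ligase, 1 h, 37 °C) and PCR amplification of pools that had been incubated for 30 min at room temperature with 200 nmole of a random double-stranded 16-mer DNA library in Tris/NaCl/DTT/glycerol buffer. Each pool held DNA-barcoded human transcription factors, expressed in yeast as GST fusions and captured on glutathione beads, plus a tag-only sample. Binding signal is a hexamer's read frequency for a factor divided by its frequency in the tag-only sample.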
# [2] = molecular target: T2, ELK1 (Homo sapiens, UniProt P19419 1-428); settings: protein: recombinant; tags: N-terminal GST; dsDNA, one strand shown
# T2 sequence: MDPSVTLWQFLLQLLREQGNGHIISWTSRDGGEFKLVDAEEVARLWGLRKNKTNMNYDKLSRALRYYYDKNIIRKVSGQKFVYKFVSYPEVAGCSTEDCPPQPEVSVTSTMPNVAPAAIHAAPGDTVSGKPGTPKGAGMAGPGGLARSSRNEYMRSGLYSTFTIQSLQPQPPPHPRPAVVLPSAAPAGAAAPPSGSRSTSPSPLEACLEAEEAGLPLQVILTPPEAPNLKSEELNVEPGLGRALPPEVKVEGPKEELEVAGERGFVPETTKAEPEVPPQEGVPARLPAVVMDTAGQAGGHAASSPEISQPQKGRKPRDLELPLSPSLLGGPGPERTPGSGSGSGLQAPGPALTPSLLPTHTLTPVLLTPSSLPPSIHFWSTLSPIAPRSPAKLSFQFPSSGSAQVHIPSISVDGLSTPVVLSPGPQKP
# Method in brief: as §1
# [3] = molecular target: T3, GABPA (Homo sapiens, UniProt Q06546 1-454); settings: protein: recombinant; tags: N-terminal GST; dsDNA, one strand shown
# T3 sequence: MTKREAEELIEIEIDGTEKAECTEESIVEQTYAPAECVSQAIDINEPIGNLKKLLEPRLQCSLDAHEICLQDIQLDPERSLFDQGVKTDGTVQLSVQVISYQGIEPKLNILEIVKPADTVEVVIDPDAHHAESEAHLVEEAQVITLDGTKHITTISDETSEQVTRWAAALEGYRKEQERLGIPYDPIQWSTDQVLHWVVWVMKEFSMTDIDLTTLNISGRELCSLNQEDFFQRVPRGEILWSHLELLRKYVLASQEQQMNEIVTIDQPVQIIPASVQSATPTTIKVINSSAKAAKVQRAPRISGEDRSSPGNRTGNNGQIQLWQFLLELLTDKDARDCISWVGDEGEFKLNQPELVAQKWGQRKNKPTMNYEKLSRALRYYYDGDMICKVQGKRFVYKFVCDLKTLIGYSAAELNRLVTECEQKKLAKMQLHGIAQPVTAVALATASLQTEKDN
# Method in brief: as §1
# [4] = molecular target: T4, ERG (Homo sapiens, UniProt P11308 1-479); settings: protein: recombinant; tags: N-terminal GST; dsDNA, one strand shown
# T4 sequence: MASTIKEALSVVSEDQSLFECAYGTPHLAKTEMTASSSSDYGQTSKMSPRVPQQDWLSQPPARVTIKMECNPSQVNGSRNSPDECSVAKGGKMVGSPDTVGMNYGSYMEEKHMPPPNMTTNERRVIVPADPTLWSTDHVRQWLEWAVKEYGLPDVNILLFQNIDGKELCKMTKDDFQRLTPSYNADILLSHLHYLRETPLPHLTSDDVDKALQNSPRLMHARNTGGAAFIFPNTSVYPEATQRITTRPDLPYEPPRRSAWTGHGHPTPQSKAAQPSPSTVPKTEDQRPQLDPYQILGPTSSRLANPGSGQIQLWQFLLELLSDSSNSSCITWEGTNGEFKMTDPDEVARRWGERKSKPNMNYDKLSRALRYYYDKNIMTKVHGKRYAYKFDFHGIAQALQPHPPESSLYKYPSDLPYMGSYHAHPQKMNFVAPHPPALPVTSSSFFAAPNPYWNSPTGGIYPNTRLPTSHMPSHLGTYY
# Method in brief: as §1
# [5] = molecular target: ELF1 (Homo sapiens, UniProt P32519 1-619); settings: protein: recombinant; tags: N-terminal GST; dsDNA, one strand shown
# Chain of ELF1 (P32519 whole entry): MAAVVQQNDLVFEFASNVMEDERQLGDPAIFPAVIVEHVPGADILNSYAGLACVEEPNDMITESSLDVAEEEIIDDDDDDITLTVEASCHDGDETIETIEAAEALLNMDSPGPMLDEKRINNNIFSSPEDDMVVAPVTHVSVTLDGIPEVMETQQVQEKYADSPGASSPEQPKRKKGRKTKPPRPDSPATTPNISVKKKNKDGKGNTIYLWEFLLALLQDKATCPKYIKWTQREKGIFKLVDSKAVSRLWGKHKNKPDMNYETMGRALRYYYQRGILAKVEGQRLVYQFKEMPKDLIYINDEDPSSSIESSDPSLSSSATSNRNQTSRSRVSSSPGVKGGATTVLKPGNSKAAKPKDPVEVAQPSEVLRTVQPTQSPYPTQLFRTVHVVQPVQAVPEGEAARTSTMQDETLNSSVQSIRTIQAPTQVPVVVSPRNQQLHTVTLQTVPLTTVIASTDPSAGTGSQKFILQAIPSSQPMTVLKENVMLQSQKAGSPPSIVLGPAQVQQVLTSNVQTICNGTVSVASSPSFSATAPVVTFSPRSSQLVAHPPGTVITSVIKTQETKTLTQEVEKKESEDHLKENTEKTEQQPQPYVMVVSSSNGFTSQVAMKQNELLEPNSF
# Method in brief: as §1
# [6] = molecular target: T5, EHF (Homo sapiens, UniProt Q9NZC4 1-300); settings: protein: recombinant; tags: N-terminal GST; dsDNA, one strand shown
# T5 sequence: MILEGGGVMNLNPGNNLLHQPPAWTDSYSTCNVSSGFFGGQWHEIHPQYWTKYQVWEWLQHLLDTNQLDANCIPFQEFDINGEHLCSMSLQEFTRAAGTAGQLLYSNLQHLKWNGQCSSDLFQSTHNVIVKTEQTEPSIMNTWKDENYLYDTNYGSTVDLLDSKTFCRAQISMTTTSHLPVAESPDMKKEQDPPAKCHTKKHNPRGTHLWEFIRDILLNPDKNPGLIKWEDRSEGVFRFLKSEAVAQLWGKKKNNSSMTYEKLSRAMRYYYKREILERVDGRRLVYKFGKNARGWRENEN
# Method in brief: as §1
# [7] = molecular target: SPI1 (Homo sapiens, UniProt P17947 1-270); settings: protein: recombinant; tags: N-terminal GST; dsDNA, one strand shown
# Method in brief: as §1
# [8] = molecular target: SPIB (Homo sapiens, UniProt Q01892 1-262); settings: protein: recombinant; tags: N-terminal GST; dsDNA, one strand shown
# Chain of SPIB (Q01892 whole entry): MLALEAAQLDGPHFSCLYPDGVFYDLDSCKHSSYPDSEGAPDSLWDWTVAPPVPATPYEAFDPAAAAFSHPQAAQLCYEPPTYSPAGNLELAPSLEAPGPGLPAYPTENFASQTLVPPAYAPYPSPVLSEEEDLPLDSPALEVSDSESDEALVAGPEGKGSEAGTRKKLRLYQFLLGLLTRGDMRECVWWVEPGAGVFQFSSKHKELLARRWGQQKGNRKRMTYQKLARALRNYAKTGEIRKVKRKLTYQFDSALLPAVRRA
# Method in brief: as §1
# [9] = molecular target: T6, ELK3 (Homo sapiens, UniProt P41970 1-407); settings: protein: recombinant; tags: N-terminal GST; dsDNA, one strand shown
# T6 sequence: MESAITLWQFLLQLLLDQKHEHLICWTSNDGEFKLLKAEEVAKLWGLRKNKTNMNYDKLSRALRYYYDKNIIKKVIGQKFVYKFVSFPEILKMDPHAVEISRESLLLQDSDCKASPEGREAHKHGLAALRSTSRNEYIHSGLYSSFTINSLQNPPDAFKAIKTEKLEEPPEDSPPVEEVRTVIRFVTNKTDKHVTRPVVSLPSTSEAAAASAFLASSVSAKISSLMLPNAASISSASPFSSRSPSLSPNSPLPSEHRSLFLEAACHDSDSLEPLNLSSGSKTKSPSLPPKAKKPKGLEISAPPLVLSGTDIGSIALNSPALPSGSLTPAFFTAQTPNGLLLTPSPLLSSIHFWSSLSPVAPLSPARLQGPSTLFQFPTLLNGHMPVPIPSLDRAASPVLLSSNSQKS
# Method in brief: as §1
# [10] = molecular target: T7, FEV (Homo sapiens, UniProt Q99581 1-238); settings: protein: recombinant; tags: N-terminal GST; dsDNA, one strand shown
# T7 sequence: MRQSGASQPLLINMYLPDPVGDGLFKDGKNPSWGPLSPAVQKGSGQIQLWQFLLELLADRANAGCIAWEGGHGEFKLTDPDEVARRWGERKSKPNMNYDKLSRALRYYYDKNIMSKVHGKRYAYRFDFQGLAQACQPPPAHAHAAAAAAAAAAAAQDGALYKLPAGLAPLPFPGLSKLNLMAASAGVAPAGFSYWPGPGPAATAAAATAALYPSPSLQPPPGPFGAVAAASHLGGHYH
# Method in brief: as §1
# [11] = molecular target: ETV5 (Homo sapiens, UniProt P41161 1-510); settings: protein: recombinant; tags: N-terminal GST; dsDNA, one strand shown
# Chain of ETV5 (P41161 whole entry): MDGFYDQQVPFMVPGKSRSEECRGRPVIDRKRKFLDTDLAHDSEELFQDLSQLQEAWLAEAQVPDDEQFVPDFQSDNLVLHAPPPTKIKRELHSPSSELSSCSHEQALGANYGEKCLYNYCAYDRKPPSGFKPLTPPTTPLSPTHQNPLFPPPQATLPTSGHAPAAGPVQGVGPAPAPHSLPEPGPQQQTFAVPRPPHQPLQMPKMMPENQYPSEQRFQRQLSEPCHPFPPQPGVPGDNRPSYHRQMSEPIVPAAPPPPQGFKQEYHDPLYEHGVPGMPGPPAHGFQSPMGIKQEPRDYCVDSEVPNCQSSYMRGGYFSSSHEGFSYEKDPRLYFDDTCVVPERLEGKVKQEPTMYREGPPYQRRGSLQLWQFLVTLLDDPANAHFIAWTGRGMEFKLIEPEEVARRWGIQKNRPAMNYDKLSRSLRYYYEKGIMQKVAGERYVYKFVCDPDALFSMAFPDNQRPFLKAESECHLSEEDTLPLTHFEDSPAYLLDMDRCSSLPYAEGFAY
# Method in brief: as §1
# [12] = molecular target: HSF1 (Homo sapiens, UniProt Q00613 1-529); settings: protein: recombinant; tags: N-terminal GST; chain copies: 3; dsDNA, one strand shown
# Chain of HSF1 (Q00613 whole entry): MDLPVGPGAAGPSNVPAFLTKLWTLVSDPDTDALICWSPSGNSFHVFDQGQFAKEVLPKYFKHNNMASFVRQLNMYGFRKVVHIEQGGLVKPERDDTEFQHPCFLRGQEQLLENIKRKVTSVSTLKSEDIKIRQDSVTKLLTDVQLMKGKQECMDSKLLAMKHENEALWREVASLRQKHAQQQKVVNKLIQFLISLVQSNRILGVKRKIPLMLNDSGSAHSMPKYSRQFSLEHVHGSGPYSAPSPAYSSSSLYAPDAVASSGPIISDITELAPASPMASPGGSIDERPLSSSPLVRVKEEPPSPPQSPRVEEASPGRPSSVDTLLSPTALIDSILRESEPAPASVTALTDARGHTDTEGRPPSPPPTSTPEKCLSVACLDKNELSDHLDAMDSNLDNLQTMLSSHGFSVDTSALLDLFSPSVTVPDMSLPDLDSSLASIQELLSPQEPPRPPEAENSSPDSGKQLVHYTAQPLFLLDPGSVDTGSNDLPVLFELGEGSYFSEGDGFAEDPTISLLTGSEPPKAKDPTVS
# Method in brief: as §1
# [13] = molecular target: T8, SPIC (Homo sapiens, UniProt Q8N5J4 1-248); settings: protein: recombinant; tags: N-terminal GST; dsDNA, one strand shown
# T8 sequence: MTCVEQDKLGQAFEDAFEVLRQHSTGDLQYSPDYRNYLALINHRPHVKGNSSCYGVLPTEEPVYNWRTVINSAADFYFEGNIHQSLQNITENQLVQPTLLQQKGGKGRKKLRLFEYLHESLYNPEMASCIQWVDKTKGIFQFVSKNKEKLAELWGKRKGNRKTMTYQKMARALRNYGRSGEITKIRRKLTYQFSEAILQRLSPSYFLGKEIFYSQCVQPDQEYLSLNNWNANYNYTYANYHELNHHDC
# Method in brief: as §1
# [14] = molecular target: ELF4 (Homo sapiens, UniProt Q99607 1-663); settings: protein: recombinant; tags: N-terminal GST; dsDNA, one strand shown
# Chain of ELF4 (Q99607 whole entry): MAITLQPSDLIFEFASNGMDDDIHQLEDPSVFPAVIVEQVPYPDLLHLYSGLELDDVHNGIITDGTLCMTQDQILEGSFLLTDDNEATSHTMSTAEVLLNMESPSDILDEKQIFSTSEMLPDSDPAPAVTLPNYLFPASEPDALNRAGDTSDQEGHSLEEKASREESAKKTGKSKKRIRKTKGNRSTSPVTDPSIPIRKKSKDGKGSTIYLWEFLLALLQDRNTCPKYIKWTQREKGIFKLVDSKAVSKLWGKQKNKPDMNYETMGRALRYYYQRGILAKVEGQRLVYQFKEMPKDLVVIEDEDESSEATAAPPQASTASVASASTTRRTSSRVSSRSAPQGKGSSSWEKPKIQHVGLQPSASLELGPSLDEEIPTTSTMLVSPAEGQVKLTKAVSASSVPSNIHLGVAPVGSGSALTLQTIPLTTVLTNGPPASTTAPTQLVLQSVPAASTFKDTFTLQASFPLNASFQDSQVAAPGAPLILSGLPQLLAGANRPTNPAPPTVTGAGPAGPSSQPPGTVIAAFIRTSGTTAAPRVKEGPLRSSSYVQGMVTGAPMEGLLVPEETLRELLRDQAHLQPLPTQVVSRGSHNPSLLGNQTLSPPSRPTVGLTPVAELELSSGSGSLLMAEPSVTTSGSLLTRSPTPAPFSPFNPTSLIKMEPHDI
# Method in brief: as §1
# [15] = molecular target: T9, ELK4 (Homo sapiens, UniProt P28324-2 1-405); settings: protein: recombinant; tags: N-terminal GST; dsDNA, one strand shown
# T9 sequence: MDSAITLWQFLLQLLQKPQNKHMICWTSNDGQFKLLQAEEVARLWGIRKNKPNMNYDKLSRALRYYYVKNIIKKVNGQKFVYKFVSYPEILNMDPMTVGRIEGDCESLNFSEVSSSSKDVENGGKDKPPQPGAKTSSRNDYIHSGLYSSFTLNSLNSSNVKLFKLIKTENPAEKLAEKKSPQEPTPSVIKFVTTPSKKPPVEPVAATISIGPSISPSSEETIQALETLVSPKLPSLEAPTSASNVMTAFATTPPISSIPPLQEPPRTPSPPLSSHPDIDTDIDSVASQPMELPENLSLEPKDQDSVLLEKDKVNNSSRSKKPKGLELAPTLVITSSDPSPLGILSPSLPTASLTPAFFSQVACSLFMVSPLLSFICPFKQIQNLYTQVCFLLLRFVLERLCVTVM
# Method in brief: as §1
# [16] = molecular target: T10, ETV2 (Homo sapiens, UniProt O00321 1-342); settings: protein: recombinant; tags: N-terminal GST; dsDNA, one strand shown
# T10 sequence: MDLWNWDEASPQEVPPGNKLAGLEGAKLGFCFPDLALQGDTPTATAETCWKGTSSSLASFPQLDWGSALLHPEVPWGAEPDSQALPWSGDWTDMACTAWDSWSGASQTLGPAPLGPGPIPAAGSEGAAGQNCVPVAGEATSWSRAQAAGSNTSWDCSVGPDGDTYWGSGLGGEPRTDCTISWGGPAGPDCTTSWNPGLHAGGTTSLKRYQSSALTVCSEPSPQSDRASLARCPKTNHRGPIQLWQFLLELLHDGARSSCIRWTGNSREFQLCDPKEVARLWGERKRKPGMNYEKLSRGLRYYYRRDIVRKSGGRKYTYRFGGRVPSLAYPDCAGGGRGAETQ
# Method in brief: as §1
# [17] = molecular target: T11, ELF3 (Homo sapiens, UniProt P78545 1-371); settings: protein: recombinant; tags: N-terminal GST; dsDNA, one strand shown
# T11 sequence: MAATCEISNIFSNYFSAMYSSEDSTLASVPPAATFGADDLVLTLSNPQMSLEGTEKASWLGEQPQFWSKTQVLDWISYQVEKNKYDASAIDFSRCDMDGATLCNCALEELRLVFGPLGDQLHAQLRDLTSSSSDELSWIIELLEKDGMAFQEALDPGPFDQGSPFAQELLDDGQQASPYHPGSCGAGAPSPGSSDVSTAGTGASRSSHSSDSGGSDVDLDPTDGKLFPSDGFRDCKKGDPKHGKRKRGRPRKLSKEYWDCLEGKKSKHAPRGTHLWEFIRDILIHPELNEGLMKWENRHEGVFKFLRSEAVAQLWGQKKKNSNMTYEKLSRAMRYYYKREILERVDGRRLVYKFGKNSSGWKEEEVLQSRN
# Method in brief: as §1
# [18] = molecular target: CRX (Homo sapiens, UniProt O43186 1-299); settings: protein: recombinant; tags: N-terminal GST; dsDNA, one strand shown
# Chain of CRX (O43186 whole entry): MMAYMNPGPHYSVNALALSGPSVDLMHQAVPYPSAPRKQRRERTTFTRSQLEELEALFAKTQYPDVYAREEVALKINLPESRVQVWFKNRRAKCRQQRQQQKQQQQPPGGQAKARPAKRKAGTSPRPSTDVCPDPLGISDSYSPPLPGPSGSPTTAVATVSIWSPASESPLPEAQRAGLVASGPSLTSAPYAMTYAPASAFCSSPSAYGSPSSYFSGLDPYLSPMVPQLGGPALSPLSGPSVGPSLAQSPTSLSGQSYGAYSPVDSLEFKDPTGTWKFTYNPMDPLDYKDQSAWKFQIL
# Method in brief: as §1
# [19] = molecular target: ETV1 (Homo sapiens, UniProt P50549 1-477); settings: protein: recombinant; tags: N-terminal GST; dsDNA, one strand shown
# Chain of ETV1 (P50549 whole entry): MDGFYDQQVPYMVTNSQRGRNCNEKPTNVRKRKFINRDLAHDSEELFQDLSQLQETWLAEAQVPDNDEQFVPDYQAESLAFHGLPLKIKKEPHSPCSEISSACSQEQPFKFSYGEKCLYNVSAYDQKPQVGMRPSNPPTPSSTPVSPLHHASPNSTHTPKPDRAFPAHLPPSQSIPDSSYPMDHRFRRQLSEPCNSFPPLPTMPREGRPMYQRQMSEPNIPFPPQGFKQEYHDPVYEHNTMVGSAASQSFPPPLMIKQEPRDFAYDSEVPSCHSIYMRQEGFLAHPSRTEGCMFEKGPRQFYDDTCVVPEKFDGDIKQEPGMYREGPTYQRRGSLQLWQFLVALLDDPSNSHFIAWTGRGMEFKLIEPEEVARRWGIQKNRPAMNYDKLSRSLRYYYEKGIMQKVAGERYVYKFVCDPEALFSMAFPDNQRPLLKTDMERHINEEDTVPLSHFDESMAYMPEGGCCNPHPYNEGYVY
# Method in brief: as §1
sequence,measurement,setting,value
AATGTA,binding signal,[1],"1.19 fold enrichment (6-mer frequency, TF over GST control)"
same,binding signal,[2],"1.09 fold enrichment (6-mer frequency, TF over GST control)"
same,binding signal,[3],"1.1 fold enrichment (6-mer frequency, TF over GST control)"
same,binding signal,[4],"1.17 fold enrichment (6-mer frequency, TF over GST control)"
same,binding signal,[5],"1.16 fold enrichment (6-mer frequency, TF over GST control)"
same,binding signal,[6],"1.22 fold enrichment (6-mer frequency, TF over GST control)"
same,binding signal,[7],"1.12 fold enrichment (6-mer frequency, TF over GST control)"
same,binding signal,[8],"1.2 fold enrichment (6-mer frequency, TF over GST control)"
same,binding signal,[9],"1.17 fold enrichment (6-mer frequency, TF over GST control)"
same,binding signal,[10],"1.12 fold enrichment (6-mer frequency, TF over GST control)"
same,binding signal,[11],"1.11 fold enrichment (6-mer frequency, TF over GST control)"
same,binding signal,[12],"1.16 fold enrichment (6-mer frequency, TF over GST control)"
same,binding signal,[13],"1.12 fold enrichment (6-mer frequency, TF over GST control)"
same,binding signal,[14],"1.11 fold enrichment (6-mer frequency, TF over GST control)"
same,binding signal,[15],"1.32 fold enrichment (6-mer frequency, TF over GST control)"
same,binding signal,[16],"1.32 fold enrichment (6-mer frequency, TF over GST control)"
same,binding signal,[17],"1.16 fold enrichment (6-mer frequency, TF over GST control)"
same,binding signal,[18],"1.1 fold enrichment (6-mer frequency, TF over GST control)"
same,binding signal,[19],"1.23 fold enrichment (6-mer frequency, TF over GST control)"
